Measurements as given in PubChem BioAssay AID1851 (National Center for Advancing Translational Sciences (NCATS), 2009).
The whole screen tested about 16,000 compounds, of which about 5,700 (36%) were called active. Another 24% or so got no clear call; they are omitted. This is one part of the list. A number with no mark means an inactive call. Calls follow the shape of the dose curve; as a rule, active = well fitted curve in the direction sought with a large enough effect; inconclusive = small, poorly fitted or top-dose-only effect, or effect the other way; inactive = no such curve, though single readings can be large or run the other way.

These molecules were tested against Cytochrome P450 1A2 (Homo sapiens) (UniProt P05177) (assay: Cytochrome panel assay with activity outcomes). Settings: recombinant CYP, pro-luciferin dealkylation, luminescence, p450-cyp1a2; series mostly up to 57.1 µM.
% is scaled to controls: 0 for no effect and ±100 for the full control effect.

Sequence of Cytochrome P450 1A2 (Homo sapiens) (P05177 whole entry, looked up): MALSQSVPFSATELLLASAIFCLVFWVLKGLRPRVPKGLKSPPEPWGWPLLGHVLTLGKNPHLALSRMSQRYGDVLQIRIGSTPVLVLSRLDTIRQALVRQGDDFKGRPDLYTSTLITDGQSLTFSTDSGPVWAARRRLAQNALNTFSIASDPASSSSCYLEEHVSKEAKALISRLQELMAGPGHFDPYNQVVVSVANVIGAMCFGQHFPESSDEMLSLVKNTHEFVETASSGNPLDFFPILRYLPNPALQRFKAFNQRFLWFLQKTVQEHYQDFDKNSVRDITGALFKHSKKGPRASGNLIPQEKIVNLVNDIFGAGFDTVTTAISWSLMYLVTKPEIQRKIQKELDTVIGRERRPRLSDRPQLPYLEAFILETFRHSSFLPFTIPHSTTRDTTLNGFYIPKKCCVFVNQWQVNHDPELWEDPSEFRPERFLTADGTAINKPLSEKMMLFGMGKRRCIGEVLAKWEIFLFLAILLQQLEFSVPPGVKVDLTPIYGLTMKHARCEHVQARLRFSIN

SMILES	AC50	activity, negative = inhibition
C[C@@H](c1ccccc1)N1C(=O)[C@H]2[C@H]3[C@H](O)[C@H](O)C/C(=N/OCc4ccccc4)[C@@H]3CC[C@@H]2C1=O		-7.71% [at 11.4 µM]
COc1cccc(-c2cc(NCc3ccc(OC)cc3OC)ncn2)c1	2 µM (active)	
COCCCn1nnnc1SCC(=O)N1CCCC1	inactive	
O=C(Nc1cccc(NC(=O)c2ccc(-c3cccc(Br)c3)o2)c1)c1ccco1	3.16 µM (active)	
CCOC(=O)c1cc(NC(=O)c2ccc(OC)cc2)c(=O)oc1-c1ccccc1	inactive	
Cn1cccc1C(=O)N1CCC2(CCN(Cc3nccs3)CC2)CC1	inactive	
Nc1nccc(Nc2ccc(S(N)(=O)=O)cc2)n1		-8.04% [at 11.4 µM]
O=C(Cn1cccc1C(=O)c1ccccc1)NCc1cccs1	20 µM (active)	
Cc1nn(-c2ccccc2)c(Cl)c1/C=N/NC(=O)c1ccco1	7.08 µM (active)	
CCCNC(=O)OC[C@H]1O[C@@H](CCO/N=C2/[C@H]3O[C@@H]3[C@@H](O)[C@H]3[C@H]2CCn2c(=O)n(-c4ccccc4)c(=O)n23)C=C[C@@H]1Oc1ccc(OC)cc1		-12.7% [at 11.4 µM]
O=C(NC1CCCCCC1)c1cccs1	5.01 µM (active)	
Cc1ccc(-n2c(C)cc(C(=S)N3CCOCC3)c2C)cc1C	inactive	
O=C(CCCCCn1c(=O)[nH]c2ccsc2c1=O)NCc1ccc2c(c1)OCO2	14.1 µM (active)	
CN(C)C(=O)CCc1nc(-c2ccc(C(C)(C)C)cc2)no1	6.31 µM (active)	
Cc1cccc(NC(=S)Nc2ccc(Br)cc2)c1	3.55 µM (active)	
CN(CCc1ccc(Cl)c(Cl)c1)CCN1CCCCCC1	31.6 µM (active)	
CC(C)c1ccc(/C(C(=O)O)=C(\O)C(=O)O)cc1		-18.6% [at 11.4 µM]
CC[C@H]1C2=C3C(CC[C@H]4C(OCc5ccc(F)cc5C(F)(F)F)OC[C@](C)([C@@H]34)N(C(=O)OC(C)(C)C)C2)C(COC(C)=O)C1COC(C)=O (stereo partly specified)	inactive	
C/C(=N/O)[C@@H]1C[C@H](CC(=O)O)C1(C)C		-2.9% [at 11.4 µM]
Cc1ccc(C(=O)N/N=C/c2cc(C)n(-c3ccc(Br)cc3)c2C)cc1[N+](=O)[O-]	inactive	
O=C(Oc1ccccc1)N1CCC2(CCCN(c3cccc(-c4ccccc4)c3)C2)CC1	inactive	

SMILES	AC50	activity, negative = inhibition
NCCSCCc1ccccc1	5.01 µM (active)	
CN1CCC2(CC1)CCN(C(=O)c1cc(C(F)(F)F)cc(C(F)(F)F)c1)CC2	inactive	
CCOC(=O)C1CCCN(c2ncnc3c2cnn3-c2cccc(C)c2)C1 (stereo unspecified)	14.1 µM (active)	
Cc1ccc(CCN2CC(C(=O)NC3CCCC3)CC2=O)cc1 (stereo unspecified)	inactive	
O=c1[nH]c(=S)[nH]nc1Cc1ccccc1	inactive	
N#CCCn1c(=O)c(-c2ccc(Cl)cc2)nc2cnc(N3CCOCC3)nc21	15.8 µM (active)	
O=C(c1cc(O)c(O)c([N+](=O)[O-])c1)c1ccccc1F	inactive	
CC(NC(=O)Cn1cnc([N+](=O)[O-])n1)c1ccccc1 (stereo unspecified)	inactive	
CN(C)CCCn1cnc2cc(Cl)c(Cl)cc21		-19.9% [at 2.29 µM]
O=C(Nc1ccccc1N1CCOCC1)c1ccc([N+](=O)[O-])cc1	inactive	
CN(C)CC[C@H](c1ccc(Cl)cc1)c1ccccn1	inactive	
CS(=O)(=O)N1CCN(c2ccccc2NC(=O)c2ccc(Br)o2)CC1	14.1 µM (active)	
CN1CCN(c2ccnc(-c3ccoc3)n2)CC1	12.6 µM (active)	
CCN1C(=O)[C@H]2[C@H]3[C@H](O)[C@H](O)C/C(=N/O[C@@H](C)c4cn([C@H]5COC[C@H]5O)nn4)[C@@H]3CC[C@@H]2C1=O		-9.43% [at 11.4 µM]
Cc1cc(C(=O)O)c(=O)[nH]c1C	inactive	
CCCN[C@@H](C)C(=O)Nc1ccccc1C	inactive	
O=C(COC(=O)c1ccccc1Nc1cccc(C(F)(F)F)c1)NCc1ccco1	5.01 µM (active)	
COc1ccc(NC(=O)c2cc(S(=O)(=O)N3CCS(=O)(=O)CC3)ccc2Cl)cc1	inactive	
CC(=O)NCCNc1ncncc1-c1ccccc1C(F)(F)F	inactive	
O=c1c(-c2ccc(F)c(F)c2)nc2cncnc2n1Cc1ccccc1Cl	5.01 µM (active)	
COc1ccccc1CNC(=O)CCCn1c(=O)c2ccccc2n(CC(=O)NC2CCCC2)c1=O	inactive	

SMILES	AC50	activity, negative = inhibition
CC1Cc2ccccc2N1C(=O)c1cc2c(=O)n3ccccc3nc2n1C (stereo unspecified)	3.16 µM (active)	
COCCNc1nc(-c2c(C)noc2C)nc2ccccc12	0.126 µM (active)	
O=C(O)[C@@H](O)[C@@H](O)[C@@H](O)[C@@H](O)C(=O)O (tested in a mixture with another compound)	inactive	
CO[C@@H]1/C=C\O[C@@]2(C)Oc3c(C)c(O)c4c(c3C2=O)C(=N[C@H]2CC[C@H](O)O[C@@H]2C)C=C(NC(=O)/C(C)=C\C(=O)[C@@H]2C[C@@H]2[C@@H](O)[C@H](C)[C@@H](O)[C@H](C)[C@H](OC(C)=O)[C@@H]1C)C4=O		-9.54% [at 11.4 µM]
CCCn1nnnc1NC(=O)COc1ccc(Cl)cc1C	14.1 µM (active)	
O=C(CSc1nc2ccc([N+](=O)[O-])cc2s1)c1ccc2ccccc2c1	3.16 µM (active)	
CCCCNC(=O)Cc1coc2ccc3ccccc3c12	4.47 µM (active)	
CC(=O)Nc1ccc(NC2=Nc3ccccc3N3C2=Nc2c(c(C)nn2-c2ccccc2)C3c2ccccc2)cc1 (stereo unspecified)	inactive	
NCCCNCCCCNCCCN	inactive	
COc1cccc(-c2nnc3n2N=C(C(C)(C)C)CS3)c1	2.82 µM (active)	
CCC(=O)N1CCN(C(=O)c2ccccc2)CC1	inactive	
N#Cc1ccc(CN2CC[C@@]3(CCCN(C(=O)c4cc(C(F)(F)F)cc(C(F)(F)F)c4)C3)C2)cc1	25.1 µM (active)	
COc1cc(NC(=S)NC(=O)c2c(OC)cccc2OC)ccc1NC(=O)c1cccs1	inactive	
Nc1nc(=O)c2[nH]cnc2n1O		-12.4% [at 11.4 µM]
Nc1ncnc2c1ncn2[C@H]1O[C@@H](C(=O)O)[C@@H](O)[C@H]1O		-10.9% [at 11.4 µM]
COc1cccc(-n2ccnc2SCC(=O)Nc2nccs2)c1	1.26 µM (active)	
CCOc1c2ccc(C(=O)NC3CCCc4ccccc43)cc2nn1C (stereo unspecified)	10 µM (active)	
CCCCNC(=O)C(=O)NC(C)CCc1ccccc1 (stereo unspecified)	15.8 µM (active)	
Cc1cccc(C)c1NC(=O)C(c1ccc(Cl)cc1Cl)N1CCCCC1 (stereo unspecified)	inactive	
